Source: PubChem
Sampled rows, rich in hits. Any-hit rate of the full collection: about 2.4%.
ELG1 repair inh – blocks ELG1-dependent DNA repair in HEK293T cells | HEK293T ELG1-luciferase reporter, luminescence, 16 h; DNA damage induced by 5-fluorouridine | Potency, µM (top dose mostly 46.1 µM), for inactives: top-dose activity change, negative = inhibition, most hits filed as inhibitors | 2.3% of 330,000 active | AID 504467; note: % is set by controls: 0 for no effect and ±100 for the full control effect; nearly all actives have a fitted effect of over 55% in size
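Overnight (16 hr) co-exposure of 2,000 cells/well to 5-fluorouridine and compound at 37 °C preceded detection. Luciferase was quantified via ONE-Glo luminescence; loss of signal denotes inhibition.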
Tb PGK inh – inhibitors of T. brucei phosphoglycerate kinase; P07378; PGK/GAPDH coupled, Kinase-Glo luminescence, 60 min; Potency, µM (series often up to 57.5 µM), inactives show at the highest dose activity change, negative = inhibition, most hits filed as inhibitors; 0.043% of 380,000 active; AID 602233; note: % is set by controls: 0 for no effect and ±100 for the full control effect; nearly all actives have a fitted effect of over 60% in size
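Luminescent ATP detection (Kinase-Glo Plus) follows a 60-minute room-temperature incubation, with wells lacking PGK as controls. Buffer: 100 mM TEA (pH 7.6), 5 mM MgCl2, 0.01% Tween-20. Coupling enzyme GAPDH (100 nM final) supplies unstable 1,3-BPG in-well.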
PKM2 act – PKM2 (human) enzyme activation. P14618. purified PKM2, Kinase-Glo ATP luminescence, activation; response scale: 0% is enzyme alone, no compound. Potency, µM (top dose mostly 57.5 µM), for the others: top-dose activation, most hits filed as activators. 0.34% of 260,000 active; note: % is set by controls: 0 for no effect and ±100 for the full control effect; nearly all actives have a fitted effect of over 55% in size
Target sequence (P14618 whole entry, looked up): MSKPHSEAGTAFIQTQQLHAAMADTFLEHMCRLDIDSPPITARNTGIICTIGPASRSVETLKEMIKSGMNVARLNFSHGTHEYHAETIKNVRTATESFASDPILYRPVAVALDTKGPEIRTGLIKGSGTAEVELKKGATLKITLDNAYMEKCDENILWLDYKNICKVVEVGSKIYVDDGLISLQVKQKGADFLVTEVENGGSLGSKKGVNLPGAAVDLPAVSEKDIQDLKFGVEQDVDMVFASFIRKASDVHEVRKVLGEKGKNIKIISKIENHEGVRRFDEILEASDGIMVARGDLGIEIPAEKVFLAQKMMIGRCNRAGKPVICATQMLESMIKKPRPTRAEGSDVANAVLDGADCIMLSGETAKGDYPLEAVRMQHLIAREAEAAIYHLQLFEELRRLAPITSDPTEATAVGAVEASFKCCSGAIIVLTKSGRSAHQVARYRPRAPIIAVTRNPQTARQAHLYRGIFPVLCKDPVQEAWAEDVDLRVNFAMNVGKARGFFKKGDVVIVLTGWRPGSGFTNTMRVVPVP
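ATP formation by purified human PK-M2, quantified via coupled luciferase luminescence after 1 h at room temperature with 0.1 mM ADP and 0.5 mM PEP final.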
Rango dissoc inh – inhibition of RanGTP-driven Rango-importin beta dissociation; Biochemical FRET Rango-importin beta, RanGTP-induced dissociation; 0.071% of 340,000 active; Potency, µM (titrated, usually from 46.1 µM), without a hit: top-dose activity change, negative = inhibition; O95149+P62826; AID 540253; calls by dose curve; note: % of control where 0% means no effect; nearly all actives have a fitted effect of over 45% in size
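Quantitative HTS using a FRET biosensor: 0.1 uM Rango, 0.25 uM importin beta, 0.6 uM Ran, 2 mM GTP, 0.2 uM RCC1 final, PBS with DTT, Tween-20 and BSA. Post-read taken 45 min after Ran addition.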
Tb PFK inh – T. brucei PFK enzyme inhibition; O15648; T. brucei PFK, ADP-Glo luminescence; Potency, µM (series often up to 57.5 µM), without a hit: top-dose activity, negative = inhibition, hits mostly inhibitors; 0.17% of 330,000 active;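 note: 0% = uninhibited 1x PFK enzyme wells and -100% = no-enzyme wells; nearly all actives have a fitted effect of over 60% in size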
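1.25 nM PFK with 0.5 mM F6P and 0.1 mM ATP in 0.1 M TEA pH 8.0, 5 mM MgCl2, incubated 45 min at room temperature; ADP measured by ADP-Glo luminescence; compounds titrated up to 57 uM.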
Rango-impB inh – prevents formation of the Rango-importin beta complex. Rango CFP/YFP FRET sensor + importin beta, 45 min. Potency, µM (titrated, usually from 92.2 µM), for the others: at the top dose inhibition of complex formation. 0.031% of 340,000 active; calls by dose curve;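 note: 0% = DMSO wells and 100% = buffer wells lacking importin beta; nearly all actives have a fitted effect of over 15% in size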
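FRET biosensor Rango (snurportin 1 IBB between N-terminal EYFP and C-terminal Cerulean), 50 nM in PBS/1 mM DTT/0.02% Tween-20/0.1% BSA, preincubated 5 min RT with compound; 0.125 microM importin beta added, 45 min RT, CFP/YFP FRET ratio read.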
* hit, by the source's call; i = inactive; ? = inconclusive; · = not tested or not shown. Unless noted, calls come from the whole dose curve; as a rule, active = well fitted curve in the direction sought with a large enough effect; inconclusive = small, poorly fitted or top-dose-only effect, or another doubt; inactive = no such curve, though single readings can be large; an effect the other way counts as inactive or inconclusive. Potency is the fitted concentration of half-maximal effect.

SMILES	ELG1 repair inh	Tb PGK inh	PKM2 act	Rango dissoc inh	Tb PFK inh	Rango-impB inh
COc1ccc(-c2onc(C)c2-c2ccc(C(=O)OC(C)C)o2)c(O)c1	23µM*	3%	7%	-16%	-9%	-3%
CCN(Cc1ccncc1)Cc1ccc(Br)cc1	1%	i	-1%	-22%	0%	10%
O=C(NCC1CCCO1)c1ccc(N2C(=O)C3CCCCC3C2=O)cc1 (stereo not given)	10%	-2%	7%	4%	3%	2%
COc1ccc(Cl)cc1NC(=O)C1CCN(c2ncnc3c2nc2n3CCCCC2)CC1	·	-9%	·	·	·	·
COc1ccc(/C=N\NS(=O)(=O)c2ccc(C)cc2)cc1COc1ccccc1[N+](=O)[O-]	16µM*	0%	-9%	-2%	0%	?
COC(=O)c1cc(C(=O)NCc2ccc3c(c2)OCO3)cc([N+](=O)[O-])c1	8%	i	0%	3%	-1%	-5%
CCOc1cc(-c2cc(-c3ccc(C)o3)nc(N)c2C#N)ccc1O	16µM*	2%	17%	-12%	0%	?
Cc1ccc(C(=O)N(Cc2cccnc2)Cc2cc3cc(C)ccc3n3nnnc23)cc1	21µM*	0%	0%	7%	-8%	0%
O=C(c1ccc(N2CCCC2=O)cc1)N1CCN(c2ccccc2O)CC1	18µM*	-1%	·	3%	-15%	1%
CCCOc1ccc(C(=O)C(CN2CCCC2)c2ccccc2)cc1 (stereo not given)	18µM*	1%	-2%	-11%	2%	0%
CCOC(=O)c1cnc(-n2nc(C)cc2C)nc1NNc1nc(C)cc(C)n1	12µM*	i	3%	3%	-5%	5%
CCC(=O)N1CCN(c2ccc(NC(=O)c3ccc([N+](=O)[O-])o3)cc2Cl)CC1	?	35%	-1%	4%	1%	5%
Cc1cccc(Nc2c3c(nc4ccccc24)CCC3)c1	21µM*	-2%	-1%	10%	6%	-2%
O=C(NCc1ccccn1)C1CCN(C(=O)c2cc3sccc3n2Cc2ccc(F)cc2)CC1	21µM*	-8%	3%	4%	-1%	1%
C=C1C(=O)[C@@]23[C@H](O)C[C@@H]4C(C)(C)CC[C@H](O)[C@]4(C)[C@@H]2C[C@H](O)[C@@H]1[C@H]3O	16µM*	-5%	-3%	0%	9%	0%
CC1CCCCN1C(=O)c1cnn2c(C(F)(F)F)cc(-c3ccco3)nc12 (stereo not given)	5%	-1%	0%	9.2µM*	-5%	?
Cc1ccc(CN2CC(C(=O)N3CCN(S(=O)(=O)c4ccc(C(C)C)cc4)CC3)CC2=O)cc1 (stereo not given)	12µM*	4%	·	3%	0%	-3%
CC(=O)Nc1ccc(Nc2nc(C)nc3c2oc2ccccc23)cc1	?	i	-5%	-6%	3%	4%
CCOc1ccc2c(c1)c(=O)c(C(=O)c1ccc(CC)cc1)cn2CC(=O)Nc1ccccc1OC	·	5%	·	·	·	·
Cc1ccc(NC(=O)Cn2c(=O)n(-c3ccc(C)cc3)c(=O)c3ccc(C(=O)NCc4ccccc4Cl)cc32)cc1	·	2%	·	·	·	·
Cc1ccc(NC(=O)CSc2nnc(COc3ccc(C#N)cc3)n2-c2ccccc2)cc1C	23µM*	-3%	6%	20%	-2%	-1%
O=C(O)C(c1ccccc1)N1C(=O)/C(=C\c2ccc(-c3ccccc3Cl)o2)SC1=S (stereo not given)	2%	11µM*	·	?	-23%	?
Cc1cc(-c2csc(NC(=O)c3ccc(S(=O)(=O)N(C)C)cc3)n2)c(C)n1-c1ccccc1	9.2µM*	-2%	6%	1%	2%	0%
CC[C@]12c3[nH]c4ccc(Cl)cc4c3CCN1C(=O)[C@@H](CC(=O)NCCN1CCOCC1)C[C@@H]2C(=O)N1CCN(C(=O)c2ccco2)CC1	4%	-6%	·	-1%	-2%	-4%
CN(C)c1ccc(CNC(=O)C2(C)C=CCN2C(=O)c2ccccc2)cc1 (stereo not given)	·	·	-3%	·	·	·
SMILES	ELG1 repair inh	Tb PGK inh	PKM2 act	Rango dissoc inh	Tb PFK inh	Rango-impB inh
COc1ccc(Nc2nc(-c3cccc([N+](=O)[O-])c3)nc3ccccc23)cc1	8.2µM*	-8%	-2%	-4%	1%	-2%
CC(CCc1ccccc1)NS(=O)(=O)c1ccc(Cl)c(C(=O)O)c1 (stereo not given)	16%	2%	-6%	?	0%	?
Cc1ccc(NC2CC(C)NC(=S)N2)cc1 (stereo not given)	?	i	-3%	-10%	-4%	1%
CC(C)(C)C(=O)Nc1nc2cc3c(cc2s1)OCO3	?	-8%	5%	42%	3%	-1%
CCOc1ccc(C(=O)Nc2ccccc2OCc2cc(=O)n3ccccc3n2)cc1	·	7%	·	·	·	·
Cc1ccccc1NS(=O)(=O)c1ccc2[nH]cc(C(=O)NCCc3ccccc3)c(=O)c2c1	·	-20%	·	·	-14%	·
O=C(CSc1nnc(COc2ccc(Br)cc2)o1)NC1CCCCC1	2%	9%	·	-4%	0%	3%
Cc1ccc(C)c(N2CC(C(=O)OCC(=O)Nc3cc(C)on3)CC2=O)c1 (stereo not given)	9%	-1%	-8%	-6%	0%	0%
O=C(CCc1ccccc1)Nc1cc(S(=O)(=O)N2CCOCC2)ccc1N1CCCC1	23%	-10%	·	-12%	2%	2%
O=C1NC[C@@H](c2ccccc2)OC(=O)[C@H](Cc2ccc(F)cc2)C/C=C\C[C@@H]1CC(=O)N(CCO)Cc1ccccc1	-18%	3%	·	34%	0%	2%
Cc1[nH]c2ccccc2c1C1=CC(=O)C=CC1=O	·	-9%	·	-15%	·	-4%
CCOC(=O)C1=C(C)Nc2sc(C(=O)c3ccc(F)cc3)c(N)c2C1c1ccc(C(=O)OC)cc1 (stereo not given)	5.2µM*	-9%	-13%	?	1%	?
CCOc1ccc(NC(=O)c2ccc3c(=O)n(-c4ccc(OC)cc4OC)c(=S)[nH]c3c2)cc1	8.2µM*	·	-4%	·	0%	·
CCOC(=O)N(O)c1ccc(C=Cc2ccccc2)cc1	·	28µM*	·	-2%	·	0%
COc1cccc(C#CC2=CC(=O)C[C@H](c3ccc(F)cc3)C2)c1	·	-7%	·	·	·	·
CC(=O)Oc1ccc(/C=C2/Oc3ccccc3C2=O)cc1	?	1%	-14%	?	0%	?
CCOc1ccc2[nH]c(=O)c(CN(Cc3nnnn3Cc3ccco3)C3CCCCC3)cc2c1	10µM*	2%	5%	-19%	-12%	-2%
c1ccc(-c2nc(NCc3cccnc3)c3oc4ccccc4c3n2)cc1	23µM*	1%	-2%	22%	0%	0%
